# According to PubChem BioAssay (NCI):
# This is part of a sample that, as a whole, favours compounds with a hit. Of some 79,000 tested, about 15% had one in any assay. A number with no mark means an inactive call. The source made the active and inactive calls. Rule as the data show it: active = growth inhibition above about 70%; inactive = the rest.
# Legend:
# [1] = NCI Yeast Anticancer Drug Screen. Data for the rad50 strain (AID 155);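 also: 0% = growth of vehicle-only cultures of the same strain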; settings: S. cerevisiae rad50 strain growth inhibition; at 50.0 µM; stronger effect = higher value
# Summary of the method: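 Cells are treated with compound, grown, and their growth is then scored against vehicle-only cultures of the same repair-deficient yeast strain.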
# [2] = NCI Yeast Anticancer Drug Screen. Data for the mec2-1 strain (AID 157); settings: S. cerevisiae mec2-1 strain, at 50.0 µM, stronger effect = higher value
# Summary of the method: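 Cells of the genetically defined mec2-1 yeast strain are incubated with test compound. Inhibition of growth is calculated against vehicle-treated controls.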
# [3] = NCI Yeast Anticancer Drug Screen. Data for the sgs1 mgt1 strain (AID 161);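 also: 0% = growth of cultures given vehicle only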; settings: S. cerevisiae sgs1 mgt1 strain, at 50.0 µM, stronger effect = higher value
# Summary of the method: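 Genetically altered yeast, compound exposure, growth inhibition relative to vehicle.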
# [4] = NCI Yeast Anticancer Drug Screen. Data for the cln2 rad14 strain (AID 165);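 also: 0% = growth equal to vehicle treated cultures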; settings: S. cerevisiae cln2 rad14 strain, at 50.0 µM, stronger effect = higher value
# Summary of the method: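 The screen exposed genetically defined yeast (cln2 rad14) to test compounds and scored growth inhibition relative to vehicle-treated controls.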
# [5] = NCI Yeast Anticancer Drug Screen. Data for the bub3 strain (AID 167); settings: S. cerevisiae bub3 mutant strain, at 50.0 µM, stronger effect = higher value
# Summary of the method: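 Part of a panel of yeast mutants defective in DNA damage repair or cell cycle regulation. Each strain is grown with compound, and inhibition is calculated relative to solvent-treated cultures.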
# [6] = NCI Yeast Anticancer Drug Screen. Data for the mlh1 rad18 strain (AID 175); settings: S. cerevisiae mlh1 rad18 strain growth inhibition; at 50.0 µM; stronger effect = higher value
# Summary of the method: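 Compound-treated yeast growth, normalised to vehicle controls. Strain bears defined DNA repair mutations.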
SMILES,growth inhibition [1] [%],growth inhibition [2] [%],growth inhibition [3] [%],growth inhibition [4] [%],growth inhibition [5],growth inhibition [6] [%]
C=C1CCC/C(=N\Nc2ccc([N+](=O)[O-])cc2[N+](=O)[O-])C12CCCC2,-2.45,3.45,-4.65,-11.6,1.15%,-1.35
C#CCOC(=O)C(N)CS (configuration not stated),-6.95,-20.3,-13.6,9.8,-4.4%,-13.7
O=C(NC1CCCN1C(=O)/C=C\c1ccccc1)OCc1ccccc1 (configuration not stated),-8.95,-4.95,-13.7,-62.5,0.6%,-12.3
CC(=O)NS(=O)(=O)c1ccc(N=C=S)cc1,-7.25,1.85,-12.8,-19.4,-2.9%,-1.05
CCC#CCN(CCC)CCC,-8.55,7.1,-10.7,-41.1,-17.9%,-18.9
OCC1NCC(O)C(O)C1O (configuration not stated),-6.6,-11.6,-14.4,2.3,-8.3%,7.25
Cc1ccccc1C=O,-2.75,-32.6,5.15,-3.35,-0.2%,-0.85
COC(=O)Nc1cc2c3c(c1)CCCN3CCC2,-6.35,-4.05,-2.2,-10.2,10.1%,1.8
CN(C)/C=N/NC(=O)c1ccccc1N,-15,-15.7,-6.75,-11.6,2.15%,0.55
C[N+](C)(C)CBr,36.8,-11,-21.5,-40.6,4.75%,-37.2
O=C1CSC(c2cccc(O)c2O)N1c1nncs1 (configuration not stated),1.35,0.25,1.85,-6.9,5.9%,-5.35
CCCC(=O)Nc1cccc(C(F)(F)F)c1,7.65,19.6,-11.4,22.5,26.9%,28.6
CCc1cc2c(O)c(c1)Cc1cc(CC)cc(c1O)Cc1cc(CC)cc(c1O)Cc1cc(CC)cc(c1O)Cc1cc(CC)cc(c1O)Cc1cc(CC)cc(c1O)Cc1cc(CC)cc(c1O)C2,6.55,27.2,19.8,6.5,6.9%,17.3
O=C1C=CC(=O)N1n1c(-c2ccccc2)n[nH]c1=O,4.05,-15.6,-16.9,-2.8,-8%,-53.6
CC(C)CC(O)CC(C)C,1.25,-25.1,-0.75,28.4,-15.3%,19.8
CSc1nc(C)cc(N(C)c2ccccc2)n1,-5.9,0.25,8.85,-8.9,-18.2%,14.6
CCOC(=O)C(=CN(C)c1ccc([N+](=O)[O-])cc1)C(=O)OCC,0.15,6.65,15.6,12.1,24.4%,15.5
O=C(CCC(=O)Nc1ccc(Cl)c(Cl)c1)Nc1ccc(Cl)c(Cl)c1,50.9,46.5,49,39.1,78.2% (active),63
CCOC(=O)C1=CC(=O)CC(C)(C)O1,-2.6,7.55,-1.65,-5.75,-0.8%,1.95
CCCCCCCC(=O)CC(C)C,12.1,-11.7,0.6,-2.5,-21.4%,6.65
CC(C#N)c1cn(S(=O)(=O)c2ccccc2)c2ccccc12 (configuration not stated),30.6,3.4,-5.4,9.75,52.7%,37

SMILES,growth inhibition [1] [%],growth inhibition [2] [%],growth inhibition [3] [%],growth inhibition [4] [%],growth inhibition [5],growth inhibition [6] [%]
CCOC(=O)c1c(-c2ccccc2)nn(CC(N)=O)c1CO,-15.9,-5.15,10.4,23.1,18.2%,-10.7
O=C(O)c1ccc2ncc(-c3ccccc3)nc2c1,5.3,11.7,2.35,-31.1,-7.4%,16.4
Nc1nc2ncn(COC(CO)CO)c2c(=O)[nH]1,7,6.9,-2.3,18.6,0.85%,20.1
NC(=O)Cc1nc(O)cc(=O)[nH]1,-8.45,-9.1,-8.3,-13.1,-1.9%,-2.15
CCOCCC(C)(OCC)OCC,-11.8,-36.1,-7,15.7,-3.65%,-5.3
O=C([O-])c1ccc2c(c1)-c1nc-2nc2[n-]c(nc3nc(nc4[n-]c(n1)c1ccc(C(=O)[O-])cc41)-c1ccc(C(=O)[O-])cc1-3)c1ccc(C(=O)[O-])cc21.[Gd+3].[K+],-12.8,-11.1,-11.8,23.6,18%,-12.1
c1ccc(N=C(C(=Nc2ccccc2)c2ccccc2)c2ccccc2)cc1,4.7,13.6,3.65,-67.8,4.65%,-9.05
Cc1cc2c(=O)cc(-c3ccccc3Cl)oc2c(C(=O)O)c1C,-3.1,-10.3,-4.45,8.2,-2.75%,-18.6
COC(=O)c1nc(N)nc(C(=O)OC)c1C(=O)c1ccncc1,-12.2,-19.9,0.1,-16.1,-24.9%,-4.45
C1=C(C2=CCCCC2)CCCC1,-1.35,6,-4.35,-42.9,4.8%,4.15
CC(=O)Nc1ccc(F)c([N+](=O)[O-])c1,-6.45,-19.6,3.35,-13.7,-14.9%,5.7
CCCCCCC#CC(=O)OC,-3.05,-21.6,1.5,15.4,-11.6%,24.4
O=C1Nc2cccc3cc(NCC(O)CCl)cc1c23 (configuration not stated),31.3,8.5,11.4,17.9,3.05%,-23.9
Cc1ccc(Cl)nn1,10,-1.25,-2.55,-3.3,12.9%,2.1
Nc1nc(-c2ccccn2)cc(-c2cc(-c3ccccn3)nc(N)n2)n1,-12.1,-11.6,-18.2,-0.7,-9.75%,6.25
O=[N+]([O-])c1ccc(N2CCN=N2)cc1,-24.2,-14.6,-15.2,2.35,-14.2%,-6.75
C[C@]12CCC(=O)C=C1CC[C@@H]1C2CC[C@]2(C)Nc3[nH]ncc3CC12 (some centres not stated),-22.2,9.6,37.4,33.6,11.8%,27.1
C=CCOC(=O)CC(=C)C(=O)OCC=C,8.5,26.4,-8.95,-4.7,-5.65%,-3.55
CN(CCN(C)C(=O)CCOS(C)(=O)=O)C(=O)CCOS(C)(=O)=O,-3.95,-3.05,-18.4,0,-25.6%,-51.5
O=CNc1ccc(F)c(F)c1,-16.8,-16.4,-6.95,-5.35,-7.2%,-10.1
CC(O)CNC(=O)CC(C)CC(C)(C)C (configuration not stated),45.7,19.9,24.9,13.4,25.4%,34
